# From PubChem
# IL1B secr inh – inflammasome signaling inhibition, IL-1 beta readout | THP-1 LPS/ATP IL-1B secretion, AlphaLISA, 16 h; hits give low values | activity change, % at 57.5 µM | 360,000 compounds, 4.7% hits | AID 743279; in the data active means activity change below about -50%; inconclusive means mostly about -30% to -49%
#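 Secreted IL-1B measured by AlphaLISA bead assay after 16 h compound exposure of THP-1 cells; compounds (final up to 57.5 uM) added 1 h before LPS (250 ng/mL) and ATP (1.25 mM) stimulation; lower signal means less secretion.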
# TDP1 cell noCPT – qHTS for Inhibitors of human tyrosyl-DNA phosphodiesterase 1 (TDP1): qHTS in cells in absence of CPT. DT40 Tdp1-/- hTDP1 cells, no CPT, ATP luminescence, 48 h. Potency, µM (titrated, usually from 46.2 µM), inactives show top-dose activity change, negative = growth inhibition, actives largely listed as inhibitors. 420,000 compounds, 15% hits. AID 686978, 2013; further: potency means the concentration at half of the fitted maximal effect; nearly all actives have a fitted effect of over 55% in size
#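 Camptothecin absent (DMSO only). Human TDP1-complemented DT40 knockout cells, 400 cells/well, 37 °C for minimum 48 hr; ATP measured via CellTiter-Glo, 30 min dark incubation, luminescence.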
# HT1080 IDH1KD tx – HT-1080 IDH1 knockdown cell toxicity (counter line) | HT-1080 IDH1 knockdown viability, ATP luminescence, 48 h | Potency, µM (series often up to 46.1 µM), inactives show at the top dose activity, negative = toxicity, actives largely listed as cytotoxic | 360,000 compounds, 2% hits;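 further: potency means the concentration at half of the fitted maximal effect; 0% = DMSO wells and -100% = cell-free medium wells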
#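 % activity derives from luminescence (CellTiter-Glo), normalised to DMSO and no-cell wells. HT-1080-IDH1KD cells, 750/well, had 48 h compound exposure at 37 °C.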
# HT1080NT lethal – kills 2HG-producing HT-1080-NT fibrosarcoma cells. HT-1080-NT fibrosarcoma viability, CellTiter-Glo ATP luminescence, 48 h. Potency, µM (top dose mostly 46.1 µM), without a hit: top-dose activity, negative = less viability, most hits filed as cytotoxic. 360,000 compounds, 1.6% hits. AID 686970;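 further: NT is the 2HG producing partner of a matched IDH1 knockdown line; potency means the concentration at half of the fitted maximal effect; 0% = DMSO-treated cells and -100% = media-only wells without cells; nearly all actives have a fitted effect of over 55% in size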
#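 HT-1080-NT; 750 cells/well; 5% FBS RPMI; 48 h compound, 37 degrees C; CellTiter-Glo luminescence; curve fitting and curve-class assignment.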
# TDP1 cell CPT – growth inhibition of DT40 Tdp1-/-;hTDP1 cells with camptothecin (screen for TDP1 inhibitors); chicken DT40 Tdp1-/-;hTDP1 cells + 20 nM CPT, ATP luminescence, 48 h; Potency, µM (highest dose often 46.2 µM), without a hit: at the highest dose activity change, negative = growth inhibition, usual class: inhibitors; 420,000 compounds, 12% hits; AID 686979; further: potency means the concentration at half of the fitted maximal effect; nearly all actives have a fitted effect of over 55% in size
#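 Chicken DT40 Tdp1-/- cells stably complemented with human TDP1 were seeded at 400 cells/well in medium containing 20 nM camptothecin, exposed to pin-transferred compounds, and grown at 37 °C for at least 48 hr. Viability was read as ATP luminescence.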
# * marks the source's active call; other numbers are inactive results; ? = inconclusive; · = not tested or not shown; [ ] = another dose, or the depositor's remark. Compounds with a hit are over-represented: about 19% of the library has one in this group of screens. Unless noted, the call rests on the fitted dose curve; in most records, active means well fitted curve in the direction sought with a large enough effect; inconclusive means small, poorly fitted or top-dose-only effect, or another doubt; inactive means no such curve, though single readings can be large; an effect the other way counts as inactive or inconclusive. Unless noted, on the % scale 0 is the no-effect control and ±100 the full control effect.
SMILES,IL1B secr inh,TDP1 cell noCPT,HT1080 IDH1KD tx,HT1080NT lethal,TDP1 cell CPT
CCNc1ccc(S(N)(=O)=O)cc1[N+](=O)[O-],9.5,-4.1%,-3.0%,-4.5%,-23.4%
CCN(c1ccccc1)S(=O)(=O)c1ccc(C(=O)NCCc2ccc(S(N)(=O)=O)cc2)cc1,18.3,?,-11.5%,-27.8%,23.1µM*
Cc1cc(C(=O)Cn2cnc3ccccc3c2=O)c(C)n1C1CC1,-17.0,1.1%,1.7%,0.8%,-1.5%
COc1ccc(-c2nc3scc(CCNC(=O)c4cccc(Br)c4)n3n2)cc1,·,25.9µM*,·,·,?
CC(C)Cn1c(-c2cccs2)nc2ccccc21,-11.7,?,-3.9%,-4.4%,16.4µM*
c1ccc(-c2cccc(N3CC[C@@]4(CCCNC4)C3)c2)cc1,·,6.51µM*,·,·,8.2µM*
Cc1ccc(C)c(N2CCN(S(=O)(=O)c3ccc(-c4cc(C)no4)s3)CC2)c1,-1.3,?,-1.7%,-0.9%,?
Cc1ccc(OC(=O)CSc2nnc(CNC(=O)c3ccccc3)o2)cc1,·,-9.2%,·,·,-5.5%
CCCCOC(=O)c1ccc(NC(=O)c2ccc3c(c2)CCN3S(=O)(=O)c2ccccc2)cc1,·,7.31µM*,·,·,5.8µM*
COc1cccc(CNc2nc3cc(-c4ccccc4C)sc3c(=O)n2C)c1OC,?,23.1µM*,?,?,14.6µM*
Clc1ccc(C2=Nn3c(Cn4nnc5ccccc54)nnc3SC2)cc1,-53.1*,-25.9%,-13.5%,-17.8%,-27.2%
CCN(CC)C(=O)c1[nH]cnc1C(=O)N[C@@H](CC(C)C)C(=O)OCc1ccccc1,41.3,-19.9%,-2.4%,1.9%,-26.0%
COc1ccccc1CNC(=O)c1ccc2c(c1)CCN2S(=O)(=O)c1ccccc1,·,8.2µM*,·,·,?
COc1cc(OC)c(C(=O)Nc2ccc3ccccc3c2)cc1OC,1.7,?,-9.9%,-15.8%,?
O=C(NCCc1cccc(Cl)c1)c1ccc(Cl)c([N+](=O)[O-])c1,-97.7*,20.6µM*,-11.8%,?,?
Cc1cc(NC(c2ccc(Cl)cc2)c2ccc3cccnc3c2O)no1 (configuration not stated),89.0,4.61µM*,?,?,4.11µM*
COc1ccc(CN2CCCC(c3nc(-c4ccncc4)ncc3-c3ccccc3C)C2)c(OC)c1 (configuration not stated),·,?,·,·,2.59µM*
Cc1ccc(CNC(=O)CSc2nc3c(sc4ccccc43)c(=O)n2CCCOC(C)C)cc1,·,?,·,·,-8.0%
COc1ccc(OC)c(-c2c3cc(O)c(=O)cc-3oc3cc(O)c(O)cc23)c1,45.4,?,?,?,?
Cc1cc(C(=O)CSc2nc3ccccc3c(=O)[nH]2)c(C)n1C,-17.4,6.51µM*,-3.8%,-12.8%,?
CN1CCN(C(=O)/C=C/c2ccc3c(c2)OCO3)CC1,-5.6,2.0%,5.3%,8.2%,-6.9%
CC(=O)N1N=C(c2ccccc2)CC1c1cn(Cc2ccccc2)c2ccccc12 (configuration not stated),-4.2,?,?,?,18.4µM*
COc1ccccc1Nc1cc(N2CCOCC2)c2nonc2c1[N+](=O)[O-],6.3,?,-0.1%,-5.6%,0.3%
c1nc(Nc2ccc(N3CCOCC3)cc2)c2ccsc2n1,-10.0,?,-0.3%,-1.9%,?
CN(C(=O)COC(=O)c1ccc(Cl)nc1)C1CCS(=O)(=O)C1 (configuration not stated),-12.8,-12.6%,-2.4%,-1.4%,-3.9%
SMILES,IL1B secr inh,TDP1 cell noCPT,HT1080 IDH1KD tx,HT1080NT lethal,TDP1 cell CPT
CCc1ccc2ncc(S(=O)(=O)c3ccc(C)c(C)c3)c(N3CCCC3)c2c1,-25.5,14.6µM*,?,?,23.1µM*
Cc1cccc(OC(C)C(=O)Nc2ccccc2C(=O)N2CCCCC2)c1 (configuration not stated),-10.1,13µM*,-1.4%,-1.7%,?
CC1CCCC(NC(=O)CCN2C(=O)COc3ccccc32)C1C (configuration not stated),-6.1,-9.8%,6.4%,6.4%,-13.4%
CCOC(=O)[C@]12CCC=C1N(CCC1=CCCCC1)C(=O)[C@H](CC(=O)N1CCOCC1)C2,24.9,?,14.0%,19.9%,?
CCNc1c2c(nc3ccccc13)CC(C)(C)CC2=O,21.8,?,-4.0%,2.6%,?
CCN(CC)S(=O)(=O)c1cccc(-c2nnc(SC(C)C(=O)NCCC3=CCCCC3)o2)c1 (configuration not stated),-23.6,25.9µM*,-9.8%,-0.9%,?
O=C(c1ccco1)N1CCN(c2ccc(Cl)cc2)CC1,-20.7,-23.0%,-6.2%,-0.9%,-20.7%
O=C(CN1C(=O)COc2ccc(S(=O)(=O)N3CCOCC3)cc21)NCc1ccc(Cl)cc1,·,-9.3%,·,·,-26.3%
Cc1cc(CNC(=O)c2ccc(C)c([N+](=O)[O-])c2)c2ccccc2n1,56.3,9.2µM*,-10.4%,0.6%,13µM*
CN(C(=O)c1cccc(NC(=O)Cc2ccc(NC(=O)C3CCCN(C(=O)CCc4ccccc4)C3)cc2)c1)C1CC1 (configuration not stated),11.0,16.4µM*,2.7%,-0.9%,?
CC(=O)c1ccc(OC2(C)CCN(Cc3cc4ccccc4[nH]3)C2)cc1 (configuration not stated),17.2,8.2µM*,-7.9%,-24.1%,4.11µM*
